Among the data in PubChem BioAssay AID624141 (Broad Institute, 2012) are outcome values, retold here.

Among all 17,000 compounds or so, about 260 (1.5%) were called active.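 The calls were made as follows: active = spot fluorescence over background with P-value below 7% in all four replicate spots, showing protein binding; inactive = the rest.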 The list comes from a sample in which actives are over-represented; it also holds similar structures and randomly drawn compounds.

For the assay, the target named is Myc proto-oncogene protein (Homo sapiens) (UniProt P01106). Description: binders of human c-Myc, primary screen, biochemical, small molecule microarray, anti-His fluorescence (AID 624141). Particulars: His-c-Myc binding.
Myc proto-oncogene protein (Homo sapiens), sequence (P01106 whole entry, looked up): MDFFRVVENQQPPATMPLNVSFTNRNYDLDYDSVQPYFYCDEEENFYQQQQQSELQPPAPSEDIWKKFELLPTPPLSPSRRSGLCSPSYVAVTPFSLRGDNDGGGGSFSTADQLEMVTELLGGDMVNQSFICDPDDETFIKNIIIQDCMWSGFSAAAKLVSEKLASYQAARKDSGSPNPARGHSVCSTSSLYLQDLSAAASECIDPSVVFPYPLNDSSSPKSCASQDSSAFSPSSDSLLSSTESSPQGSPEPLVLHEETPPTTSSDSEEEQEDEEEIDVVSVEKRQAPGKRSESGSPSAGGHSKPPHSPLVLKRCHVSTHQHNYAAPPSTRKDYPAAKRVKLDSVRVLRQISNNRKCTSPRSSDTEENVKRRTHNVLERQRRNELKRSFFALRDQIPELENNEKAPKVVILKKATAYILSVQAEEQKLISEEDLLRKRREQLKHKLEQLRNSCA
As for `CC(=O)Nc1ccc(C(=O)CSc2nnc(C)s2)cc1`, the outcome was inactive.

In the case of `O=C1c2ccccc2[C@](Cc2ccccc2I)(C(=O)NCc2ccccc2)[C@H](c2ccc(CO)cc2)N1C1CCCCC1`, the compound was classed as inactive.

Take `O=C1O[C@H](c2ccccc2)[C@H](c2ccccc2)N2[C@H]1[C@@H](C(=O)N1CCN(c3ncccn3)CC1)[C@]1(C(=O)Nc3ccccc31)[C@H]2c1ccc(OCCO)cc1`: the outcome was inactive. The result for `O=C(NCc1ccccc1)C1=C[C@H](C2CC2)C[C@H](OCc2ccc(CO)cc2)O1` reads “inactive”; that for `C[C@@H]1CCCCO[C@@H](CN(C)C(=O)Cc2ccccc2)[C@H](C)CN([C@@H](C)CO)C(=O)c2cc(NC(=O)Nc3ccc(F)cc3)ccc2O1`, “active”; that for `CN1CCN(C(=O)C2=C[C@@H](c3ccc(Br)cc3)C[C@@H](OCCCCO)O2)CC1`, “inactive”. The entry for `Cc1noc(C)c1S(=O)(=O)Nc1ccc2c(c1)C(=O)N([C@H](C)CO)C[C@H](C)[C@H](CN(C)C(=O)CCC(F)(F)F)OCCCC[C@H](C)O2` is “active”. The result for `CS(=O)(=O)N(CC(=O)Nc1ccc(C(N)=O)cc1)c1cccc(C(F)(F)F)c1` reads “inactive”; that for `CN(C)CC/C=C1\c2ccccc2CSc2ccccc21`, “inactive”; that for `C[C@@H]1CN([C@@H](C)CO)C(=O)Cc2cc(NC(=O)CCN3CCOCC3)ccc2O[C@@H]1CN(C)C(=O)Nc1cccc2ccccc12`, “inactive”.

`CC(C)NC(=O)N(C)C[C@H]1OCCCC[C@@H](C)Oc2ccc(NC(=O)Nc3cccc4ccccc34)cc2C(=O)N([C@H](C)CO)C[C@@H]1C`: the compound was classed as inactive. The entry for `Cc1noc(C)c1S(=O)(=O)Nc1cccc2c1O[C@@H](CN(C)S(=O)(=O)c1cn(C)cn1)[C@@H](C)CN([C@H](C)CO)C2=O` is “inactive”. In the case of `Cc1noc(C)c1NC(=O)Nc1cccc2c1O[C@@H](CN(C)Cc1ccc3c(c1)OCO3)[C@@H](C)CN([C@@H](C)CO)C2=O`, the result was inactive. The entry for `COc1ccc(C#Cc2ccc3c(c2)[C@]2(C(=O)N3)[C@H](c3ccccc3OCCO)N3[C@H](c4ccccc4)[C@H](c4ccccc4)OC(=O)[C@H]3[C@@H]2C(=O)N2CCCCCCC2)cc1` is “active”; for `COC(=O)C(CC#Cc1ccc2c(c1)[C@]1(C(=O)N2)[C@H](c2ccccc2OCCO)N2[C@H](c3ccccc3)[C@H](c3ccccc3)OC(=O)[C@H]2[C@@H]1C(N)=O)C(=O)OC` it is “inactive”. The result for `C[C@H](CO)N1C[C@H](C)[C@@H](CN(C)C(=O)NC2CCCCC2)Oc2c(NC(=O)Nc3ccc(F)cc3)cccc2C1=O` reads “inactive”; that for `CCOC(=O)c1ccc(COC(=O)c2cc(=O)[nH]c3ccccc23)o1`, “inactive”; that for `CC(C)NC(=O)N(C)C[C@@H]1Oc2ccc(NS(=O)(=O)c3ccccc3)cc2C(=O)N([C@@H](C)CO)C[C@H]1C`, “inactive”.

As for `CC(C)NC(=O)N(C)C[C@H]1OCCCC[C@H](C)Oc2ccc(NC(=O)Nc3ccc4c(c3)OCO4)cc2C(=O)N([C@H](C)CO)C[C@@H]1C`, the compound was called inactive. The result for `C[C@H](CO)N1C[C@H](C)[C@H](CN(C)CC2CC2)Oc2ccc(NC(=O)c3ccncc3)cc2C1=O` reads “inactive”; that for `C[C@H](CO)N1C[C@H](C)[C@@H](CN(C)C)Oc2c(NC(=O)Nc3ccc(F)cc3)cccc2C1=O`, “inactive”. The result for `Cc1ccc(C(=O)CSc2nsc3sc(C(=O)c4ccc(C)cc4)c(N)c23)cc1` reads “inactive”; that for `C=CC1c2cc(O)c(OC)cc2CCN1Cc1cccc(OC(F)(F)F)c1` (stereo not given), “inactive”.

On to `O=C(C1=C[C@H](c2coc3ccccc3c2=O)C[C@H](OCc2ccc(CO)cc2)O1)N1CCOCC1`, for which the result was inactive.

In the case of `O=C(O)c1cccc(S(=O)(=O)Nc2ccc(O)cc2Sc2nc3ccccc3s2)c1`, the call was inactive. The result for `COC(=O)c1cc(C)sc1NC(=S)Nc1ncn(Cc2ccc(F)cc2Cl)n1` reads “inactive”.

Turning to `COc1cc(/C=C/C(=O)O[C@@H]2O[C@H](CO[C@@H]3O[C@H](CO)[C@@H](O)[C@H](O)[C@H]3O)[C@@H](O)[C@H](O)[C@H]2OC(=O)/C=C/c2cc(OC)c(O)c(OC)c2)cc(OC)c1O`, the compound was called inactive. The entry for `C[C@H](CO)N1C[C@H](C)[C@H](CN(C)Cc2ccc(C(=O)O)cc2)Oc2c(NC(=O)C3CCOCC3)cccc2C1=O` is “inactive”; for `C[C@@H]1CN([C@@H](C)CO)C(=O)c2cccc(NC(=O)Nc3ccc(F)cc3)c2O[C@@H]1CN(C)Cc1ccc(C(=O)O)cc1` it is “inactive”; for `CCc1ccc2c(c1)c1nc3ccccc3nc1n2CC(=O)OC` it is “active”. As to `CCOc1ccc(OCC(=O)Nc2cc(C)c(Cl)cc2OC)cc1`, the call was inactive. The result for `CNC[C@H]1OCCCC[C@@H](C)Oc2ccc(NC(=O)c3ccccc3)cc2C(=O)N([C@@H](C)CO)C[C@H]1C` reads “inactive”. The result for `Nc1nnc(SCC(=O)Nc2ccc(Cl)cc2O)s1` reads “inactive”; that for `CC(C)C[C@](O)(C(=O)OCc1ccc(O[C@@H]2O[C@H](CO)[C@@H](O)[C@H](O)[C@H]2O)cc1)[C@H](O)C(=O)OCc1ccc(O[C@@H]2O[C@H](CO)[C@@H](O)[C@H](O)[C@H]2O)cc1`, “inactive”. The entry for `CCOc1ccc(NC(=O)C2CC(=O)n3c(nc4ccccc43)N2)cc1` (stereo not given) is “inactive”. For the compound `C[C@@H]1CN([C@@H](C)CO)C(=O)c2cc(NC(=O)Cc3ccccc3)ccc2O[C@@H](C)CCCCO[C@@H]1CN(C)C(=O)Nc1ccccc1`, the call was inactive. The entry for `Cc1cc(C(=O)c2ccccc2)ccc1OC(=O)COc1ccccc1[N+](=O)[O-]` is “inactive”; for `O=C1C(=O)N(CCn2c3ccccc3c3nc4ccccc4nc32)c2ccccc21` it is “inactive”. Regarding `Cc1nc(SCC(N)=O)c(C(N)=O)c(C)c1C`, the compound was called inactive. The entry for `C[C@@H]1CCCCO[C@H](CN(C)C(=O)CCC(F)(F)F)[C@@H](C)CN([C@@H](C)CO)C(=O)c2cc(NC(=O)c3ccncc3)ccc2O1` is “inactive”; for `CCO[C@H]1OC(C(=O)O)=C[C@@H](C2CCCCC2)[C@@H]1CCCO` it is “inactive”. The result for `CC(C)NC(=O)N(C)C[C@H]1OCCCC[C@@H](C)Oc2ccc(NS(C)(=O)=O)cc2C(=O)N([C@H](C)CO)C[C@H]1C` reads “inactive”; that for `C[C@H]1CN([C@@H](C)CO)C(=O)c2cccc(NC(=O)c3cnccn3)c2O[C@H]1CN(C)S(=O)(=O)c1cn(C)cn1`, “inactive”; that for `O=C(CCCCCCC(=O)NOCc1ccccc1)NO`, “inactive”. The entry for `COc1ccccc1NC(=O)c1ccc(OCC(=O)Nc2ccccc2F)cc1` is “inactive”; for `C[C@@H]1CN([C@@H](C)CO)C(=O)c2cc(NC(=O)C3CC3)ccc2O[C@H]1CN(C)C` it is “inactive”.

As to `COc1cc(/C=C/C(=O)NCCc2ccc(O)cc2)ccc1O`, the call was inactive. Regarding `C[C@H]1CCCCO[C@H](CN(C)C(=O)CCC(F)(F)F)[C@@H](C)CN([C@@H](C)CO)C(=O)c2cc(NC(=O)Nc3ccc4c(c3)OCO4)ccc2O1`, the call was inactive. The entry for `C[C@@H]1CN([C@@H](C)CO)C(=O)c2cc(NC(=O)Nc3cccc4ccccc34)ccc2O[C@@H]1CN(C)Cc1ccc(-c2ccccc2)cc1` is “inactive”.

Take `O=C(C1=C[C@H](c2csc3ccccc23)C[C@H](OCc2ccc(CO)cc2)O1)N1CCCCC1`: the result was active.

For the compound `NC(=O)NCC#Cc1ccc2c(c1)[C@]1(C(=O)N2)[C@H](C(=O)Nc2nc3ccccc3s2)[C@H]2C(=O)O[C@H](c3ccccc3)[C@H](c3ccccc3)N2[C@@H]1c1ccc(OCCO)cc1`, the call was inactive.

Consider `C[C@@H]1CCCCO[C@@H](CN(C)Cc2ccc(C(=O)O)cc2)[C@H](C)CN([C@H](C)CO)C(=O)c2cc(NC(=O)Nc3ccc(F)cc3)ccc2O1`, for which the outcome was inactive. The entry for `C[C@@H]1CN([C@@H](C)CO)C(=O)Cc2cc(NC(=O)Cc3cn(C)c4ccccc34)ccc2O[C@H]1CN(C)C(=O)NC1CCCCC1` is “inactive”; for `O=C1O[C@@H](c2ccccc2)[C@@H](c2ccccc2)N2[C@@H](c3ccccc3OCCO)[C@]3(C(=O)Nc4ccccc43)[C@@H](C(=O)N3CCCCCCC3)[C@H]12` it is “active”; for `CCCCCc1ccc(/C=C/C(=O)Nc2ccccc2C(=O)O)cc1` it is “active”.

On to `C[C@H](CO)N1C[C@H](C)[C@@H](CN(C)Cc2ccccc2)Oc2c(NC(=O)C3CCOCC3)cccc2C1=O`, for which the compound was classed as inactive. In the case of `C[C@@H]1CCCCO[C@H](CN(C)C(=O)Cc2ccccc2)[C@H](C)CN([C@H](C)CO)C(=O)c2cc(NS(=O)(=O)c3cn(C)cn3)ccc2O1`, the outcome was inactive. The entry for `Cc1cc(C)cc(Oc2c(C(F)(F)F)oc3cc(OCC(=O)O)ccc3c2=O)c1` is “active”; for `C[C@@H]1CCCCO[C@@H](CN(C)Cc2ccc(C(=O)O)cc2)[C@H](C)CN([C@@H](C)CO)C(=O)c2cc(NC(=O)C3CCCCC3)ccc2O1` it is “inactive”. For `COc1ccc(S(=O)(=O)N(C)C[C@H]2Oc3c(NS(=O)(=O)c4cccs4)cccc3C(=O)N([C@H](C)CO)C[C@@H]2C)cc1`, the compound was called inactive.

For `COCCOC(=O)N1C(=O)[C@@]2(c3cc(C#CCNC(N)=O)ccc31)[C@H](C(=O)N1CCN(c3ncccn3)CC1)[C@H]1C(=O)O[C@H](c3ccccc3)[C@H](c3ccccc3)N1[C@@H]2c1ccccc1OCCO`, the compound was classed as inactive.

As to `C[C@H]1CCCCO[C@@H](CN(C)C(=O)c2ccccc2)[C@@H](C)CN([C@@H](C)CO)C(=O)c2cc(NS(=O)(=O)c3ccccc3)ccc2O1`, the outcome was inactive. As to `CN(C)CCCSc1ccccc1NC(=O)/C=C/c1ccccc1`, the compound was called inactive. The result for `C[C@H](CO)N1C[C@H](C)[C@@H](CN(C)C(=O)Nc2ccccc2)Oc2ccc(NC(=O)C3CC3)cc2CC1=O` reads “inactive”; that for `COc1cc(O[C@@H]2O[C@H](CO[C@H]3OC[C@](O)(COC(=O)c4ccc(O)c(OC)c4)[C@H]3O)[C@@H](O)[C@H](O)[C@H]2O)ccc1O`, “inactive”.

Regarding `C[C@H](CO)N1C[C@H](C)[C@@H](CN(C)S(=O)(=O)c2cn(C)cn2)OCCCC[C@H](C)Oc2ccc(NC(=O)Cc3ccccc3)cc2C1=O`, the outcome was inactive. Consider `C[C@H](CO)N1C[C@H](C)[C@H](CN(C)Cc2ccc(C(=O)O)cc2)Oc2ccc(NC(=O)NC3CCCCC3)cc2C1=O`, for which the outcome was inactive. In the case of `C/C(=C\CC[C@H](CO)[C@@H]1CC[C@]2(C)C3=C(CC[C@@]12C)[C@@]1(C)CCC(=O)C(C)(C)C1CC3)C(=O)O` (stereo not given in full), the result was inactive. As for `C[C@@H]1CCCCO[C@H](CN(C)C(=O)Nc2ccccc2)[C@H](C)CN([C@@H](C)CO)C(=O)c2cc(N(C)C)ccc2O1`, the compound was classed as inactive. `C[C@@H]1CN([C@H](C)CO)C(=O)c2cc(NC(=O)Nc3ccc4c(c3)OCO4)ccc2O[C@@H]1CN(C)Cc1ccc(C(F)(F)F)cc1`: the compound was called inactive.
